Source: PubChem BioAssay (NCI)
The panel holds about 79,000 compounds, 15% with a hit somewhere; the sample as a whole holds those more often. A number with no mark means an inactive call. Calls of active or inactive are those of the source. No stated cut-off is given here; in the data, active means growth inhibition above about 70%; inactive means the rest.

Tests used:
[1] = NCI Yeast Anticancer Drug Screen. Data for the rad50 strain (AID 155);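 further: 0% = growth of vehicle-only cultures of the same strain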; details: S. cerevisiae rad50 strain growth inhibition, active compounds read high
In short: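 Relative growth inhibition (compound vs vehicle) was measured in yeast with a defined repair-gene alteration.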

[2] = NCI Yeast Anticancer Drug Screen. Data for the mec2-1 strain (AID 157); details: S. cerevisiae mec2-1 strain, active compounds read high
In short: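 Growth inhibition is read against vehicle-treated controls after compound exposure of the mec2-1 yeast strain, which is defective in DNA damage repair or cell cycle control.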

[3] = NCI Yeast Anticancer Drug Screen. Data for the sgs1 mgt1 strain (AID 161);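 further: 0% = growth of cultures given vehicle only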; details: S. cerevisiae sgs1 mgt1 strain, active compounds read high
In short: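 Yeast cells carrying a defined DNA-repair defect were exposed to test compounds. Growth inhibition was measured relative to vehicle-treated controls.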

[4] = NCI Yeast Anticancer Drug Screen. Data for the cln2 rad14 strain (AID 165);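 further: 0% = growth equal to vehicle treated cultures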; details: S. cerevisiae cln2 rad14 strain, active compounds read high
In short: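 Growth inhibition, relative to vehicle-treated controls, is the read-out. The test organism is a yeast strain with defined genetic alterations, cln2 rad14.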

[5] = NCI Yeast Anticancer Drug Screen. Data for the bub3 strain (AID 167); details: S. cerevisiae bub3 mutant strain, active compounds read high
In short: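 Screening used yeast with an engineered genetic alteration affecting cell cycle control. Compound-exposed cultures were compared with vehicle cultures, and reduced growth was taken as inhibition.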

[6] = NCI Yeast Anticancer Drug Screen. Data for the mlh1 rad18 strain (AID 175); details: S. cerevisiae mlh1 rad18 strain growth inhibition, active compounds read high
In short: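 Cells of a genetically altered yeast strain, deficient in DNA damage repair, were treated with compound. Their growth was then compared with that of vehicle-treated cultures to give inhibition.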

[7] = at 5.0 µM (retest, dose inferred, filed as 0.5)
[8] = at 50.0 µM (retest, dose inferred, filed as 5.0)

Structure (SMILES) | growth inhibition [1, 7] | growth inhibition [1, 8] | growth inhibition ([1]; at 50.0 µM) | growth inhibition [2, 7] | growth inhibition [2, 8] | growth inhibition ([2]; at 50.0 µM) | growth inhibition [3, 7] | growth inhibition [3, 8] | growth inhibition ([3]; at 50.0 µM) | growth inhibition [4, 7] | growth inhibition [4, 8] | growth inhibition ([4]; at 50.0 µM) | growth inhibition [5, 7] | growth inhibition [5, 8] | growth inhibition ([5]; at 50.0 µM) | growth inhibition [6, 7] | growth inhibition [6, 8] | growth inhibition ([6]; at 50.0 µM)
CC(=O)Nc1ccc(NC(=S)Nc2ccc(NC(C)=O)cc2)cc1 | 97% (active) | 99% (active) | 92% (active) | 47% | 100% (active) | 15% | 68% | 100% (active) | -1.7% | 43% | 99% (active) | -5.1% | 62% | 100% (active) | 0.6% | 82% (active) | 99% (active) | 13.8%
Cn1c(=S)c2[nH]c(SCCN3CCCC3)nc2n(C)c1=O | 83% (active) | 99% (active) | 90.8% (active) | 70% (active) | 99% (active) | 61.2% | 53% | 94% (active) | 67.5% | 28% | 79% (active) | 1.75% | 61% | 99% (active) | 68% | 37% | 95% (active) | 97.2% (active)
Cc1nc(C(N)=S)sc1C(=O)CC(=O)C(=O)Nc1nc2ccccc2[nH]1 | 10% | -9% | -7.35% | 11% | 24% | 23.1% | 13% | -110% | -24.9% | 7% | 3% | 2.85% | 11% | -7% | 1.75% | 12% | 25% | -42.5%
O=C(/C=C/c1ccc2c(c1)OCO2)c1ccc(O)cc1 | -27% | -21% | 61% | -13% | 21% | 44% | -27% | -31% | 40.8% | -7% | -11% | 65.2% | -32% | 5% | 61.5% | -33% | -17% | 14.6%
COc1ccc(C2=C(Cl)C(=O)N(c3ccc(Cl)cc3)C(=O)C2(Cl)Cl)cc1 | 12% | 95% (active) | 93.2% (active) | 3% | 97% (active) | 98.2% (active) | 13% | 96% (active) | 97.1% (active) | -10% | 91% (active) | 63% | -3% | 95% (active) | 93.2% (active) | 9% | 94% (active) | 96% (active)
CCN(CC)CCC(=O)OC1C(C)=CC(C)C(=O)CC(C(C)CC2CCC(O)C(OC)C2)OC(=O)C2CCCCN2C(=O)C(=O)[C@@]2(O)OC(CCC2C)CC(OC)\C(C)=C/C=C/C=C/C(C)CC(C)C(=O)C1OC (some centres not stated) | 40% | 97% (active) | 90.9% (active) | 26% | 98% (active) | 93% (active) | 96% (active) | 96% (active) | 93.4% (active) | 94% (active) | 95% (active) | 87.7% (active) | 53% | 98% (active) | 92.8% (active) | 97% (active) | 97% (active) | 92.2% (active)
CC/C(C)=C1\CCC(CN2CCOCC2)C1=O (configuration not stated) | 24% | 61% | 79% (active) | 20% | 77% (active) | 72% (active) | 24% | 70% (active) | 66.3% | 31% | 45% | 48.8% | 31% | 94% (active) | 62.9% | 14% | 90% (active) | 79.2% (active)
O=C(O)c1c(Br)c(Br)c(Br)c(Br)c1-c1c2ccc(=O)cc-2oc2cc(O)ccc12 | 94% (active) | 93% (active) | 84.1% (active) | 95% (active) | 96% (active) | 88.7% (active) | 87% (active) | 96% (active) | 87.1% (active) | 88% (active) | 95% (active) | 87.8% (active) | 91% (active) | 95% (active) | 85.8% (active) | 94% (active) | 92% (active) | 83.5% (active)
Clc1ccc(SCCN2CCN(CCSc3ccc(Cl)cc3)CC2)cc1 | 76% (active) | 98% (active) | 83.2% (active) | 79% (active) | 99% (active) | 77.9% (active) | 92% (active) | 99% (active) | 94.2% (active) | 54% | 98% (active) | 86.9% (active) | 85% (active) | 99% (active) | 92.1% (active) | 88% (active) | 99% (active) | 96.6% (active)
NNc1c(Cl)cc(Cl)cc1Cl | 44% | 93% (active) | 98.2% (active) | -16% | 97% (active) | 98.9% (active) | 12% | 94% (active) | 99.7% (active) | 21% | 43% | 97.8% (active) | 67% | 93% (active) | 99.2% (active) | 51% | 97% (active) | 99.7% (active)
Cc1cccc[n+]1CC(=O)c1cccc(O)c1 | 1% | -2% | -11.1% | -2% | 4% | -3.5% | 0% | -2% | -7.45% | 4% | -4% | 36.6% | 1% | -3% | -13.6% | -2% | -4% | 7.25%
O=C(CSc1nnc(-c2ccc(N=Cc3ccc(Cl)cc3)cc2)o1)Nc1ccccc1Cl | 22% | 57% | 54.8% | -10% | 44% | -11.8% | 7% | 40% | 6.25% | 14% | 28% | -54.5% | -1% | 20% | -11.8% | 2% | 58% | 20.4%
O=C1C(=O)C(Cc2ccccc2)(c2ccccc2)C(=O)N1c1ccccc1 (configuration not stated) | 0% | 42% | 68.2% | -3% | 59% | 6.25% | -2% | 70% (active) | 54.6% | 3% | 22% | -9.8% | -1% | 52% | 10.3% | 1% | 62% | 40.4%
CC1(C)C=CC2=C(O1)C(=O)c1ccccc1C2=O | 9% | 76% (active) | 39.6% | 8% | 77% (active) | -0.85% | 18% | 88% (active) | 73.2% (active) | -7% | 12% | 6.9% | 67% | 95% (active) | 48.4% | 16% | 89% (active) | 44.5%
Cc1c2ccccc2c(=O)n2c(-c3ccccn3)cccc12 | -47% | -14% | 46.8% | -20% | -16% | -1.2% | 7% | -3% | 77.8% (active) | 8% | 26% | 33.1% | -26% | -17% | 30.8% | -43% | 31% | -6.4%
COc1cc(CNC(=O)CCCCCCCC/C=C/Br)ccc1O | -32% | 93% (active) | 84.7% (active) | -7% | 96% (active) | 85.8% (active) | -2% | 92% (active) | 90.5% (active) | -4% | 94% (active) | 85% (active) | -4% | 95% (active) | 87.6% (active) | -16% | 92% (active) | 87.5% (active)
COc1ccc2cc(CNCCCCCCCCNCc3ccc4cc(OC)ccc4c3)ccc2c1 | 22% | 99% (active) | 97.7% (active) | 6% | 100% (active) | 97.2% (active) | 19% | 99% (active) | 95.1% (active) | 9% | 99% (active) | 94.5% (active) | 9% | 100% (active) | 93.7% (active) | 31% | 99% (active) | 97.2% (active)
CN(C)C(=O)N(C)/N=C/c1ccc([N+](=O)[O-])o1 | 10% | 56% | 80.3% (active) | 1% | 21% | 53.5% | 8% | 68% | 90.8% (active) | 4% | 30% | 42.2% | 5% | 42% | 40% | 21% | 68% | 89.5% (active)
CCOC(=O)CCCCCN | 6% | 8% | -4.55% | 1% | 2% | -7.75% | 1% | 7% | 34.1% | 9% | -2% | -39.5% | 2% | -4% | 1.75% | 5% | 6% | -30.3%
